Screens: PubChem, several laboratories
DSG3 Ab inh = inhibitors of pemphigus antibody binding to DSG3, primary screen, biochemical, bead-based, flow cytometry, scFv-GFP; Desmoglein-3 (Homo sapiens), P32926; DSG3-coupled beads, scFv-anti-DSG3-GFP binding; stronger effect = lower value; binding (percent of control), % at 10 µM; 0.48% of 310,000 active; AID 588358, 2011;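 active means binding more than 3 SD below its plate's average and above zero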;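 further: hits lower antibody fragment binding to DSG3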
ADAM17 inh = ADAM17 inhibitors, primary screen, biochemical, QFRET | Disintegrin and metalloproteinase domain-containing protein 17 (Homo sapiens), P78536 | recombinant ADAM17, EDANS/DABCYL FRET peptide cleavage | inhibition, % at 6.95 µM | 0.83% of 370,000 active | AID 720648, 2013;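 active means inhibition above the mean of compounds lying between control limits plus 3 SD, set per campaign, cut at about 8.5% in these data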;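 further: 0% = DMSO-only wells as the low control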
rCAG RNA binder = binders of r(CAG) RNA repeats, primary screen, biochemical, fluorescence. 1.3% of 370,000 active. inhibition, % at 3 µM. AID 651821, 2012. r(CAG) RNA repeat, TO-PRO-1 dye displacement fluorescence;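 active means inhibition above the plate cutoff, the mean of all test compounds on that plate plus 3 SD, cut at about 35% in these data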;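 further: 0% = DMSO alone and 100% = 100 µM mitoxantrone as full dye displacement; higher means more dye released from RNA so lower well fluorescence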
MPTP inh = mitochondrial permeability transition pore inhibitors, primary screen, biochemical, isolated mouse mitochondria, absorbance. Ca2+ swelling absorbance, 30 min. inhibition, % at 10 µM. 1.4% of 360,000 active. AID 602449, 2012;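 active means inhibition of 50% or more, scaled per plate between neutral and stimulator controls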;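 further: 0% = DMSO wells given calcium and 100% = 1 mM EGTA wells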
proKLK7 act = proKLK7 zymogen activators, primary screen, biochemical, fluorescence intensity; Kallikrein-7 (Homo sapiens), P49862; purified proKLK7, EDANS-DABCYL substrate fluorescence; 100% is mature enzyme control, 0% vehicle; activation, % at 7 µM; 0.9% of 370,000 active; AID 652039, 2013;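 active means activation above the mean of all tested compounds plus 3 SD, computed per campaign excluding outliers beyond control limits, cut at about 13% in these data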
Target sequence (P49862 whole entry, looked up): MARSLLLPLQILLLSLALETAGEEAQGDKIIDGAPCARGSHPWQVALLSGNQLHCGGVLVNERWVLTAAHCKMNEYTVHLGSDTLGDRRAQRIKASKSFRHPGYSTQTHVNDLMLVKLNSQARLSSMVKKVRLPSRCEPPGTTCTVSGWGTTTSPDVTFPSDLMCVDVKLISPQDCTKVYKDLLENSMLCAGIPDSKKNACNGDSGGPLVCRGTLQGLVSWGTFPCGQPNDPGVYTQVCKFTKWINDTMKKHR
ADAM10 inh = human ADAM10 inhibitors, primary screen, biochemical, QFRET, HTS; Disintegrin and metalloproteinase domain-containing protein 10 (Homo sapiens), O14672; recombinant ADAM10, EDANS/DABCYL FRET peptide cleavage, 3 h; inhibition, % at 7 µM; 0.62% of 370,000 active; AID 720582, 2013;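 active means inhibition above a per-campaign cutoff equal to the mean of compounds falling between control-based bounds plus 3 SD, cut at about 20% in these data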;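 further: 0% = DMSO wells while the 100% control is not disclosed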
Rh123 counter = fluorescence retest of MPTP screen hits in isolated mitochondria, single concentration. inhibition, % at 10 µM. shares compounds with MPTP inh. 78% of 5,000 active. membrane potential, Rhodamine 123 fluorescence; in the data active means inhibition above about 22%;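 further: 0% = DMSO vehicle and 100% = positive control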
MPTP abs DR = mitochondrial permeability transition pore inhibitors, dose response, biochemical, absorbance, uHTS hits; AID 651561, 2012; isolated mitochondria swelling; IC50, µM; shares compounds with MPTP inh; 58% of 780 active; in the data active means IC50 below about 20 µM
MPTP cs DR = fluorescent counter-screen in isolated mitochondria, dose response, counter-screen for MPTP inhibitor project, biochemical, fluorescence, uHTS hits; shares compounds with MPTP inh; AID 651564, 2012; 49% of 780 active; IC50, µM; isolated mitochondria counterscreen, fluorescence read-out; in the data active means IC50 below about 80 µM
rCAG bind conf = small molecules binding CAG repeat RNA – biochemical, fluorescence, confirmation; shares compounds with rCAG RNA binder; r(CAG) RNA repeat, TO-PRO-1 dye displacement fluorescence; inhibition, % at 3 µM; 70% of 4,300 active; AID 652065, 2013;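 active means inhibition above a per-plate cutoff, the mean inhibition of sample wells plus 3 SD, cut at about 35% in these data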;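 further: loss of TO-PRO-1 fluorescence as compound displaces dye from 1x1 AA loop RNA; 0% = DMSO only wells and 100% = 100 µM mitoxantrone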
DNA CAG counter = displacement of TO-PRO-1 from CAG DNA duplex, counter-screen for rCAG RNA repeat binder project, biochemical, fluorescence, TO-PRO-1 dye, d(CAG) DNA oligo; 94% of 4,300 active; d(CAG) DNA oligo TO-PRO-1 dye displacement; inhibition, % at 3 µM; shares compounds with rCAG RNA binder;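 active means inhibition above its plate's cutoff, the mean test-well inhibition plus 3 SD, cut at about 4.8% in these data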;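 further: 0% = DNA dye mix with DMSO and 100% = 100 µM mitoxantrone; hits displace the dye from DNA and so lower well fluorescence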
Numbers without * were called inactive; x = not tested or not shown. Compounds with a hit are over-represented: about 4.7% of the library has one in this group of screens.

SMILES | DSG3 Ab inh | ADAM17 inh | rCAG RNA binder | MPTP inh | proKLK7 act | ADAM10 inh | Rh123 counter | rCAG bind conf | DNA CAG counter | others
N#Cc1c(-c2cccs2)nc(SCc2ccc(Cl)cc2)[nH]c1=O | 103 | -3 | 87* | 96* | 0 | 9 | 71* | 88* | 68*
COc1ccc(Cc2n[nH]c(=S)n2NC(=O)Nc2ccc(Cl)c(Cl)c2)cc1 | 95 | 4 | 63* | 92* | 1 | 16 | 90* | 37* | 15*
FC(F)(F)C1=Nc2cccc3cccc(c23)N1 | 92 | -2 | 94* | 103* | 0 | -4 | 71* | 47* | 38*
CC(=O)c1cc(-c2csc(C=O)c2)c(=O)n2c1CCC2 | x | 4 | 3 | x | 1 | 2 | x | x | x
COc1ccccc1OCC(=O)Nc1ccncc1 | 118 | 2 | -1 | 1 | 0 | 7 | x | x | x
O=C(Nc1cnn(Cc2ccc(F)cc2)c1)c1cnccn1 | 96 | 5 | 5 | -2 | 0 | 12 | x | x | x
Cc1ccc(NC(=O)CSc2ccccc2NC(=O)c2ccccc2Cl)cc1Cl | 97 | -1 | 4 | 90* | 0 | -3 | 87* | x | x
O=C(Nc1cc(S(=O)(=O)N2CCCCC2)ccc1Cl)c1ccccc1NS(=O)(=O)c1ccc(F)cc1 | 107 | -33 | 89* | 97* | 1 | -55 | 60* | 89* | 65*
N#C/C(=C\c1ccc(O)c([N+](=O)[O-])c1)c1nc2ccccc2s1 | 96 | 0 | 88* | 91* | -1 | 1 | 64* | 82* | 43*
CCOC(=O)c1sc(-c2ccccc2)cc1N | 100 | -28 | 1 | 4 | 0 | -134 | x | x | x
O=C(NCCc1c[nH]c2ccccc12)c1ccc2c(c1)ncn2C1CCCCC1 | x | 3 | 6 | x | 0 | -1 | x | x | x
NS(=O)(=O)c1cccc(NS(=O)(=O)c2ccc(/C=C/C(=O)OCC(=O)c3ccccc3)cc2)c1 | 96 | 1 | 60* | 60* | 0 | 11 | 27* | 54* | 22*
COc1cc(CCc2ccccc2)c(C(=O)O)c(O)c1CC=C(C)C | 108 | 5 | 79* | 93* | 0 | -6 | 69* | 77* | 41*
c1ccc(-c2nc3c4ccccc4ccn3c2Cc2ccsc2)cc1 | x | x | x | 0 | x | x | x | x | x
Cc1ccc(NC(=O)c2ccccc2NS(=O)(=O)c2ccc(Cl)s2)cc1 | 108 | 3 | 85* | 68* | 0 | 12 | 76* | 72* | 34*
Cc1cc(C)cc(-n2cccc2/C=C2/C(=N)N3C(=NC2=O)SN=C3S(C)(=O)=O)c1 | 86 | -5 | 89* | 63* | 1 | -8 | 50* | 88* | 61*
COc1cc(OC)c(NC(=O)c2cc3ccccc3cc2O)cc1Cl | 118 | -7 | 35* | 90* | -61 | -16 | 33* | 47* | 22*
N#C/C(=N\Nc1ccc(S(=O)(=O)N2CCc3ccccc32)cc1)C(N)=S | 103 | 5 | 85* | 99* | -1 | 10 | 67* | 62* | 27*
O=C(CN1c2ccccc2Sc2ccccc21)NNC(=S)Nc1ccc(Cl)cc1Cl | 105 | 1 | 64* | 83* | 0 | 6 | 77* | 60* | 34*
Cc1ccc(-n2c(Cc3cccs3)nnc2SCC(N)=O)cc1 | 97 | -3 | -2 | -2 | 0 | -5 | x | x | x
Cc1ccc2nc(N/C(=N/S(=O)(=O)c3ccc(F)cc3F)c3ccccc3)sc2c1 | 102 | -5 | 46* | 50* | 0 | 7 | 69* | 48* | 14*
N#C/C(=C(/O)COC(=O)c1ccc(C#N)cc1)c1nc2ccccc2s1 | 99 | 5 | 38* | 79* | 0 | 17 | 88* | 40* | 17*
O=C(Nc1cc(S(=O)(=O)Nc2ccc(Cl)cc2)ccc1O)c1ccc(S(=O)(=O)N2CCCCCC2)cc1 | 104 | 0 | 47* | 91* | 1 | 3 | 42* | 73* | 38*
COc1c2ccoc2nc2c(OC)c(O)ccc12 | 104 | -11 | 1 | 0 | 2 | -45 | x | x | x
O=C(Nc1nccs1)C1(C(=O)C2CC2)CC(c2ccccn2)=NO1 (centres undefined) | x | -2 | 0 | x | 0 | -7 | x | x | x
SMILES | DSG3 Ab inh | ADAM17 inh | rCAG RNA binder | MPTP inh | proKLK7 act | ADAM10 inh | Rh123 counter | rCAG bind conf | DNA CAG counter | others
N#C/C(=N\Nc1ccc(S(=O)(=O)N2CCCCCC2)cc1)C(N)=S | 100 | 4 | 45* | 96* | 1 | 9 | 91* | 44* | 14*
CCOC(=O)C1=C(C)n2c(s/c(=C3\C(=O)Nc4ccccc43)c2=O)=NC1c1ccc(OC)cc1 (centres undefined) | 85 | 9 | 29 | 3 | 0 | 19 | x | x | x
Cc1cc(-c2ccccc2)[nH]c(=O)c1C#N | 106 | -30 | -3 | 0 | -14 | -86 | x | x | x
CNC(=O)C1CC(=O)N(c2ccc(OCC(=O)Nc3ccc(OC)cc3)cc2)C1 (centres undefined) | 101 | 3 | -1 | -2 | 0 | 2 | x | x | x
Cc1ccc(S(=O)(=O)NC2CC(C)(C)NC(C)(C)C2)c(C)c1C | 109 | 1 | 2 | -1 | 0 | -4 | x | x | x
COc1cccc(N2CCN(CC(=O)NCc3ccc(F)cc3)CC2)c1 | x | 0 | 0 | x | 0 | 2 | x | x | x
